High-throughput results deposited in PubChem by National Center for Advancing Translational Sciences (NCATS).
The entries come from a sample that favours hits as a whole.
CBFb RUNX1 block – qHTS Assay for Compounds Blocking the Interaction Between CBF-beta and RUNX1 for the Treatment of Acute Myeloid Leukemia. Runt-related transcription factor 1 (Homo sapiens) + Core-binding factor subunit beta …. AlphaScreen CBFb-His/RUNX1-biotin binding, biochemical. Potency, µM (series often up to 59.8 µM), without a hit: at the highest dose activity, negative = inhibition, hits mostly inhibitors. 230,000 tested, under 10 active. AID 1477, 2009; active = well fitted curve in the direction sought with a large enough effect; inconclusive = small, poorly fitted or top-dose-only effect, or effect the other way, or another doubt; inactive = no such curve, though single readings can be large or run the other way; note: % of control where 0% means no effect
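Proteins preincubated together for 20 min at RT before compound addition; 15 min later, nickel and streptavidin beads were added and left 90 min prior to AlphaScreen measurement.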
Rango dissoc inh – qHTS Assay for Inhibitors of RanGTP induced Rango (Ran-regulated importin-beta cargo) - Importin beta complex dissociation | AID 540253, 2011 | Potency, µM (highest dose often 46.1 µM), inactives show at the highest dose activity change, negative = inhibition | 0.071% of 340,000 active | Biochemical FRET Rango-importin beta, RanGTP-induced dissociation | Snurportin-1 (Homo sapiens) + GTP-binding nuclear protein Ran (Homo sapiens) + Importin …; note: potency is the fitted concentration of half-maximal effect; % of control where 0% means no effect; nearly all actives have a fitted effect of over 45% in size
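Recombinant Rango FRET biosensor (EYFP–snurportin 1 IBB–cerulean CFP10) at 0.1 uM premixed with 0.25 uM importin beta in PBS, 1 mM DTT, 0.02% Tween-20, 0.1% BSA. Compound added 5 min; RanGTP-RCC1 (0.6 uM Ran, 2 mM GTP, 0.2 uM RCC1) then triggers release, read at 45 min.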
Rango complex inh – qHTS Assay for Inhibitors of Rango (Ran-regulated importin-beta cargo) - Importin beta complex formation. Rango CFP/YFP FRET sensor + importin beta, 45 min. 0.031% of 340,000 active. AID 540263, 2011. Potency, µM (titrated, usually from 92.2 µM), without a hit: at the highest dose inhibition of complex formation. Importin subunit beta-1 (Homo sapiens), Q14974;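 note: potency is the fitted concentration of half-maximal effect; 0% = DMSO wells and 100% = buffer wells lacking importin beta; nearly all actives have a fitted effect of over 15% in size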
Target sequence (Q14974 whole entry, looked up): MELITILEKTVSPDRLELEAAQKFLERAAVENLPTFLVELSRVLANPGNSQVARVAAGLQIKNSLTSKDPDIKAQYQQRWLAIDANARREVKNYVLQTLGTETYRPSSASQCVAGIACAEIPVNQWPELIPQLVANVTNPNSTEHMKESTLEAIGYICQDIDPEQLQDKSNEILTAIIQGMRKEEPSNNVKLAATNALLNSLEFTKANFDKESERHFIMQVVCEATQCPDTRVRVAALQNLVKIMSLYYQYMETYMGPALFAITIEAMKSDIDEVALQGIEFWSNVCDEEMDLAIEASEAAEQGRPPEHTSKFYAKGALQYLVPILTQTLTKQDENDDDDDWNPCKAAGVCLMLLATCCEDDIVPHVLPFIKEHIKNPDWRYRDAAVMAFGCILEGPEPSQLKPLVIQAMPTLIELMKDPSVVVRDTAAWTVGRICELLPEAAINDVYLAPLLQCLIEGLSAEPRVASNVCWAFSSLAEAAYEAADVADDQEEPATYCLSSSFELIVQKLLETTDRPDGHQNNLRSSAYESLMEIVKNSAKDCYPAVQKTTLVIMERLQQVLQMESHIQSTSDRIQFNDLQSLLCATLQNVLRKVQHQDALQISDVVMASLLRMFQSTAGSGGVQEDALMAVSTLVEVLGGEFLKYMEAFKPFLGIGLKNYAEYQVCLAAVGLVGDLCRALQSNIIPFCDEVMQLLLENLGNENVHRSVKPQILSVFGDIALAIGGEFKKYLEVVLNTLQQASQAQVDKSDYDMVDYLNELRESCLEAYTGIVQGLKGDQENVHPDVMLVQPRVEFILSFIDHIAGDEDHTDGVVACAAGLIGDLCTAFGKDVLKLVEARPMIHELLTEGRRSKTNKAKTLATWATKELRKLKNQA
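FRET biosensor Rango (snurportin 1 IBB between N-terminal EYFP and C-terminal Cerulean), 50 nM in PBS/1 mM DTT/0.02% Tween-20/0.1% BSA, preincubated 5 min RT with compound; 0.125 microM importin beta added, 45 min RT, CFP/YFP FRET ratio read.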
ClpP mod – qHTS Assay for Activators of ClpP; purified B. subtilis ClpP, FRET peptide cleavage, 20 min; Potency, µM (titrated, usually from 57.5 µM), for the others: at the highest dose activity change, negative = active; 1.9% of 340,000 active; AID 651965, 2013; active = well fitted falling curve with a large enough effect; inconclusive = small, poorly fitted or top-dose-only effect; inactive = no such curve, though single readings can be large or run the other way; note: potency is the fitted concentration of half-maximal effect; the source files actives as falling curves though it sought activators and does not explain the sign; nearly all actives have a fitted effect of over 65% in size
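Purified B. subtilis ClpP, 10 microg/mL final in Tris/HCl pH8 with KCl, BSA, glycerol and Tween-20, cleaved an Abz/nitrotyrosine-quenched decapeptide. Fluorescence (ex 320, em 430) was read at 0 and 20 min at room temperature. Delta was normalized to 5.8 microM ADEP and DMSO/no-enzyme controls.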
MBNL1 CUG block – qHTS Assay for Inhibitors of MBNL1-poly(CUG) RNA binding; AID 2675, 2010; Potency, µM (titrated, usually from 57.5 µM), for inactives: at the highest dose activity change, negative = inhibition, hits mostly inhibitors; TR-FRET MBNL1-His/biotin-(CUG)12 binding, 665/545 ratio; Muscleblind-like protein 1 (Homo sapiens), Q9NR56; 0.036% of 280,000 active; active = well fitted inhibition curve with a large enough effect in the signal ratio, with a control signal flat, not every such curve was filed as active; inconclusive = small, poorly fitted or top-dose-only effect, or effect the other way, or a change in a side signal; inactive = no such curve, though single readings can be large or run the other way; the % refers to the signal ratio; note: potency is the fitted concentration of half-maximal effect; % is set by controls: 0 for no effect and ±100 for the full control effect
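Compounds (final 92 nM to 58 uM) are added to His-tagged MBNL1 and biotin-(CUG)12, then terbium anti-His antibody and streptavidin-XL665 (5 nM final). After 60 min at room temperature, the 665/545 nm ratio is read.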
* marks the source's active call; other numbers are inactive results; i = inactive; ? = inconclusive; nt = no result given; ! = not active in a repeat; [ ] = dose if it differs, or a comment. Unless noted, calls come from the whole dose curve.

SMILES | CBFb RUNX1 block | Rango dissoc inh | Rango complex inh | ClpP mod | MBNL1 CUG block
CCC(C)(C)NC(=O)C1CCN(c2nc(C)cc(C)n2)CC1 | -1% | -2% | 1% | 14µM* | 5%
NS(=O)(=O)c1cccc(NC(=O)c2cc(-c3cccs3)nc3ccccc23)c1 | 12% | 1% | -1% | 4% | nt
Cc1cccc(S(=O)(=O)c2c(N)n(/N=C/c3ccco3)c3nc4ccccc4nc23)c1 | ? | ? | ? | 3.5µM* | 59%
COc1ccc(/C=C(\C#N)c2nc(-c3cc4ccccc4oc3=O)cs2)cc1OC | nt | nt | nt | -3% | nt
CCC(Nc1ccc(-c2nc(-c3cccnc3)no2)cc1[N+](=O)[O-])c1ccccc1 (stereo unspecified) | nt | nt | nt | 0% | nt
N=C1/C(=C\c2ccc(Br)o2)C(=O)N=C2SC(CC(=O)N3CCCCC3)=NN12 | nt | 6.5µM* | ? | -2% | 9%
CC(C)C(=O)NC(c1ccco1)c1c(O)ccc2ccccc12 (stereo unspecified) | 1% | 8% | 0% | 22µM* | -3%
COc1ccccc1N(C)S(=O)(=O)c1ccc(Cl)c(C(=O)N2CCC2)c1 | nt | 12% | 8% | 18µM* | nt
COc1ccc(S(=O)(=O)N2CCCCC2)cc1NC(=O)COC(=O)c1ccco1 | nt | -7% | 1% | 5% | nt
O=S(=O)(Nc1cccc2ccccc12)N1CCCC1 | 6% | -12% | 1% | 28µM* | -2%
COc1cc2cc(C(=O)O)[nH]c2c(OC)c1OC | 4% | -5% | 5% | 28µM* | -4%
COc1ccc(NC(=O)c2cc3c(=O)n(C)c4cc(Cl)ccc4c3s2)cc1Cl | nt | nt | nt | -2% | nt
CCCCn1c(=O)c(Cc2ccccc2)c(O)c2ccccc21 | 3% | 12% | 0% | 14µM* | -5%
Oc1ccccc1C1NN=C(c2ccccc2)S1 (stereo unspecified) | nt | -17% | ? | 7.1µM* | 14%
O=C(c1cc(-c2cccs2)nc2ccccc12)N1CCN(S(=O)(=O)c2ccccc2)CC1 | 1% | -7% | 0% | 25µM* | 23%
COc1ccc(-c2c(C)nn3c(N4CCN(Cc5ccccc5)CC4)cc(C)nc23)cc1OC | -4% | -3% | 7% | 1% | -8%
Cc1cccc(N2CCN(C(=O)CN3C(=O)COc4ccc(S(=O)(=O)N5CCC(C)CC5)cc43)CC2)c1C | nt | nt | nt | -1% | nt
CC(C)(C)OC(=O)N1CCC(c2c(C(=O)N3CCN(c4ncccn4)CC3)cnn2-c2ccc(F)cc2)CC1 | nt | nt | nt | -3% | nt
COc1ccc(CCNC(=O)c2cnc3sc(N4CCCCC4)nn3c2=O)cc1OC | nt | nt | nt | 5% | nt
COc1nc(-c2ccccc2)ccc1-c1noc(-c2cccnc2)n1 | 5% | 2% | -1% | -21% | 136%
Cc1cscc1-c1ccc(C(=O)Nc2c(C)cccc2C)o1 | nt | nt | nt | 1% | nt
O=C(Nc1nc2ccc(SC(F)F)cc2s1)c1ccc(NS(=O)(=O)c2ccc(F)c(F)c2)cc1 | -2% | 1% | 5% | 32µM* | -2%
Cc1cccc(C)c1NC(=S)Nc1ccccc1C(=O)NCc1ccco1 | -13% | 3% | -2% | 25µM* | -7%
COc1ccc(OCC(=O)OC2CCN(C)CC2)cc1 | 7% | 1% | 8% | 16µM* | -5%
c1coc(Cn2c(-c3ccco3)nc3ccccc32)c1 | -10% | -39% | ? | 28µM* | 1%
SMILES | CBFb RUNX1 block | Rango dissoc inh | Rango complex inh | ClpP mod | MBNL1 CUG block
O=C(CCCC(=O)c1ccccc1)Nc1ccc(F)cc1 | nt | 0% | -1% | ? | -7%
COc1ccc2cc3cc(C(=O)NCc4ccc5c(c4)OCO5)oc3nc2c1 | -16% | -7% | ? | 14µM* | 14%
Brc1ccc(-c2nc3ccccc3s2)s1 | 24% | -8% | 0% | 28µM* | i
CCOC(=O)c1nc(N)c(C(=O)OCC)[nH]1 | 3% | 3% | -1% | 14µM* | 0%
CC(=O)c1cc(C(=O)Nc2cccc(C)c2)c2ccccn12 | nt | nt | nt | -11% | nt
O=C(COc1ccc(F)cc1)Nc1nnc(-c2ccncc2)s1 | 7% | ? | ? | 25µM* | -2%
COCCCNC(=O)c1cnc2sc(N3CCCCC3)nn2c1=O | nt | nt | nt | 4% | nt
COCCOCCn1c(/C=C/c2ccccc2)nc2ccccc21 | 1% | -4% | 1% | nt | ?
CCN(CC)c1ccc(C2C(C(=O)OCCOC)=C(C)NC3=C2C(=O)CC(C)(C)C3)cc1 (stereo unspecified) | 0% | ? | ? | 28µM* | 8%
Cc1ccc(NS(=O)(=O)c2cccc(C(=O)N3CCCCCC3)c2)cc1 | nt | -14% | -1% | 0% | nt
C/C(=N\NC(=O)c1c(Cl)c(C)nn1C)c1cccc(NC(=O)COc2ccccc2)c1 | 5% | 3% | -8% | 145% | -4%
CC(=O)N1CCCC1c1nc2ccccc2n1Cc1cccc(Cl)c1 (stereo unspecified) | nt | nt | nt | 1% | nt
Cc1cccc(N2CCN(C(=O)CCCn3ncn4c(cc5occc54)c3=O)CC2)c1C | nt | nt | nt | -1% | nt
Cc1ccc(CN2CCN(/N=C/c3sccc3C)CC2)c(C)c1 | -8% | -13% | -4% | 28µM* | -2%
CCOC(=O)c1sc2nc(N3CCOCC3)c3c(c2c1N)CCN(Cc1ccccc1)C3 | 2% | 18% | 2% | 25µM* | 17%
COc1ccc(-c2cc(C(F)(F)F)nc(SCC(=O)Nc3cc(C)on3)n2)cc1 | 12% | 15% | -1% | 4µM* | 12%
Oc1ccc(CN2CCCCC2)nc1-c1ccccc1 | 6% | 1% | 0% | 35µM* | 7%
CCN(CC)CCCNC(=O)c1ccc2c(c1)NC(=O)C(CS(=O)(=O)Cc1cccc(Br)c1)N2 (stereo unspecified) | nt | nt | nt | 3.5µM* | nt
Cc1ccc(C2C3=C(CCCC3=O)Nc3nc(SCC(=O)NCc4ccco4)[nH]c(=O)c32)cc1 (stereo unspecified) | -8% | -4% | -4% | 20µM* | -3%
CCOC(=O)C1(Cc2cccc(Cl)c2)CCCN(C(=O)c2cc(C)[nH]n2)C1 (stereo unspecified) | nt | 6% | -1% | 28µM* | 1%
Cc1ccccc1NC(=O)c1sc2nc(N3CCOCC3)c3c(c2c1N)CCCC3 | nt | -1% | -1% | 4% | 26%
Cc1cc(C)c(C)c(OCC(=O)N2CCN(c3ccccn3)CC2)c1 | nt | 35% | -3% | ? | -1%
CCOC(=O)c1oc2c(c1C)-c1nn(Cc3ccc(Cl)cc3)cc1CC2 | nt | nt | nt | 4% | nt
CN(Cc1ccccc1)C(=O)COC(=O)c1cc(-c2ccc(Cl)s2)nc2ccccc12 | ? | -9% | ? | 11µM* | 19%
CCCCn1c(N)c(N(CCC(C)C)C(=O)c2ccccc2-n2cnnn2)c(=O)[nH]c1=O | nt | 5% | -3% | 28µM* | nt
Nc1ncc(S(=O)(=O)N2CCN(c3ccccc3)CC2)cn1 | nt | nt | nt | -1% | nt
COc1cccc([C@@H]2Oc3ccc(OC)cc3C(=O)[C@H]2OC(=O)Nc2ccc(C)c(Br)c2)c1 | -5% | nt | nt | nt | nt
